PubChem BioAssay
Active and inactive are the calls of the source. Unless noted, the rule behind the calls is not given here.

Legend:
[1] = HepG2 liver cancer cell viability effects, profiling panel, resazurin fluorescence, 24 h, PK04 Diversity Set (AID 1172); conditions: higher = more signal
[2] = basal S. cerevisiae growth modulation, no modifier, primary screen, OD600, strain BY4716, 24 h, basal condition (AID 1173); conditions: OD600, 24 h, higher = more signal, called active from +8 up or from −8 down
[3] = MM1S myeloma cell viability, profiling panel, resazurin fluorescence, basal, 24 h, PK04 Diversity Set (AID 1174); conditions: higher = more signal, called active from +8 up or from −8 down;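 note: MM1S multiple myeloma cell line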
[4] = biological target: Dihydroorotate dehydrogenase (quinone), mitochondrial (Plasmodium falciparum (isolate 3D7)) (UniProt Q08210); assay: PfDHODH enzyme inhibitors, primary screen, biochemical, C-terminal His tag, absorbance 600 nm (AID 1175); conditions: DCIP absorbance 600 nm, higher = more signal, called active from +8 up or from −8 down;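 note: recombinant parasite enzyme with a five histidine tag at its C terminus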
[5] = P. aeruginosa biofilm formation inhibitors, primary screen, strain PAO1, LB-PBS medium, absorbance 600 nm (AID 1176); conditions: P. aeruginosa PAO1 growth/biofilm, A600, 12 h; higher = more signal
[6] = S. cerevisiae RM11-1a growth modifiers, primary screen, strain RM11-1a, OD600, basal, 24 h (AID 1177); conditions: OD600, 24 h, higher = more signal, called active from +8 up or from −8 down;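 note: cultures grown under basal conditions with no added stressor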
[7] = E. coli acrAB mutant growth effects, primary screen, E. coli filamentation inducers, strain DRC39, OD650, 24 h (AID 1178); conditions: higher = more signal, called active from +8 up or from −8 down;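 note: growth measured as culture turbidity by optical density at 650 nm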
[8] = E. coli acrAB mutant growth effects, primary screen, E. coli filamentation inducers, strain DRC39, OD650, 48 h (AID 1179);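 note: screen aims at cell division blockers that make cells filament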; conditions: E. coli DRC39 delta-acrAB growth, higher = more signal, called active from +8 up or from −8 down
[9] = RPMI8226 myeloma cell viability, profiling panel, resazurin fluorescence, basal, 24 h, PK04 Diversity Set (AID 1180); conditions: higher = more signal;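 note: RPMI8826 multiple myeloma cell line at 5000 cells per well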
[10] = biological target: E3 ubiquitin-protein ligase XIAP (Homo sapiens) (UniProt P98170); assay: XIAP binders, primary screen, biophysical, small-molecule microarray, fluorescence 635 nm (AID 1181); conditions: small-molecule microarray binding, higher = more signal;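 note: score merges 667 nm emission and signal to noise over triplicate slides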
[11] = system: XIP peptide (Xip251-270) binding; assay: small-molecule binders of XIP peptide, primary screen, biochemical, small-molecule microarray, fluorescence 635/667 nm, 0.1 µg/mL protein (AID 1182); conditions: fluorescent protein binding, 635 nm, higher = more signal, called active from +8 up or from −8 down
[12] = system: XIP peptide (Xip251-270); assay: small-molecule binders of XIP peptide, primary screen, biochemical, small-molecule microarray, fluorescence 635/667 nm, 0.5 µg/mL protein (AID 1183); conditions: small-molecule microarray binding, fluorescence 635 nm; higher = more signal
[13] = Plasmodium falciparum growth inhibition, primary screen, strain 3D7, DAPI fluorescence, 100 nL (AID 1184);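 note: parasites grown inside human red blood cells in medium with human serum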; conditions: P. falciparum 3D7 growth, 3 d, higher = more signal
[14] = biological target: Homeobox protein Hox-A13 (Mus musculus) (UniProt Q62424); assay: inhibitors of HoxA13-DNA binding, primary screen, biochemical, fluorescence polarization, labeled oligonucleotide (AID 1185); conditions: 15 min, higher = more signal, called active from +8 up or from −8 down
[15] = inhibitors of hydroxyurea-induced Chk1 phosphorylation, primary screen, imaging, HeLa, phospho-Chk1 antibody, percent positive cells (AID 1186); conditions: hydroxyurea-induced phospho-Chk1 immunofluorescence imaging, higher = more signal
[16] = inhibitors of hydroxyurea-induced Chk1 phosphorylation, primary screen, imaging, HeLa, phospho-Chk1 nuclear intensity (AID 1187); conditions: hydroxyurea-induced phospho-Chk1 immunofluorescence imaging, higher = more signal

Dihydroorotate dehydrogenase (quinone), mitochondrial (Plasmodium falciparum (isolate 3D7)), sequence (Q08210 whole entry, looked up): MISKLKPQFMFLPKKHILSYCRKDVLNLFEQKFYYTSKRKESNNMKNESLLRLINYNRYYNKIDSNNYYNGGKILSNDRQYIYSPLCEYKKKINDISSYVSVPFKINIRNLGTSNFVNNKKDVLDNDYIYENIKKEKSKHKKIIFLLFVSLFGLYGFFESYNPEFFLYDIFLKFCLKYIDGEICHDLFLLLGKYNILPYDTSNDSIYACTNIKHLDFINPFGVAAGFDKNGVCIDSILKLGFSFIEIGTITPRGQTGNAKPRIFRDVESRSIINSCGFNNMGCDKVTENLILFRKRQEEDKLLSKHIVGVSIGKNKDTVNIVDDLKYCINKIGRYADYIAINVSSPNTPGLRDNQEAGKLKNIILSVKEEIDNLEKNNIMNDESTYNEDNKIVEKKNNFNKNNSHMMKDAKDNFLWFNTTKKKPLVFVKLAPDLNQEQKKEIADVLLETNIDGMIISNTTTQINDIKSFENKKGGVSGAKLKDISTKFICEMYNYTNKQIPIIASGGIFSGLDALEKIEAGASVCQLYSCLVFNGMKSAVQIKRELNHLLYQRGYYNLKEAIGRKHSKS
E3 ubiquitin-protein ligase XIAP (Homo sapiens), sequence (P98170 whole entry, looked up): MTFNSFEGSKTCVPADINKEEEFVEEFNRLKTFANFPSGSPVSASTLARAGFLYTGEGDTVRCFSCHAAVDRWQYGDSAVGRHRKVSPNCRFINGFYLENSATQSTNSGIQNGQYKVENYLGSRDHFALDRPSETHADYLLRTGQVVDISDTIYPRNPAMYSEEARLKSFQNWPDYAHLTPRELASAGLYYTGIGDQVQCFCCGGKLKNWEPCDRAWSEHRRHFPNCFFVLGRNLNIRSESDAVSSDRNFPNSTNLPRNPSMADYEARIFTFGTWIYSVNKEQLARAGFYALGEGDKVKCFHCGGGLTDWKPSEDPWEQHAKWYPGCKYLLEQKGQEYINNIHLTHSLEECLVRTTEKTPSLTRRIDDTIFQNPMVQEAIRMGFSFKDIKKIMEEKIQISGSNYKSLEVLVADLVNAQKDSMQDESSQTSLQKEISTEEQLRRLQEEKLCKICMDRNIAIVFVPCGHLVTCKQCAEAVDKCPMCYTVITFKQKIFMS
Homeobox protein Hox-A13 (Mus musculus), sequence (Q62424 whole entry, looked up): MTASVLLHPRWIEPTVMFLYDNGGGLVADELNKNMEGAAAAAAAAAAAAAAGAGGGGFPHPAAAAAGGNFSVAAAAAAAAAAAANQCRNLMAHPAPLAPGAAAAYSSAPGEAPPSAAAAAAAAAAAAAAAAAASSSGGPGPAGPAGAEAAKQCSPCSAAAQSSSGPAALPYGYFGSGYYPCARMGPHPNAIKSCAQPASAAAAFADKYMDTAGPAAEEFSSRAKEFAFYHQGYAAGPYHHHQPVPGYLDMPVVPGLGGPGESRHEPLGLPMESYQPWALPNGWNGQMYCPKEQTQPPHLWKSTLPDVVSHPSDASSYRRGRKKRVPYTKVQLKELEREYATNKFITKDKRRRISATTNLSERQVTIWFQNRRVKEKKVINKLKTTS

Question: With `C=C(/C(=C/C[C@@H](OC(C)=O)c1cccc(OCCO)c1)c1cnc2ccccc2c1)C(C)C` as the molecule, how does the z-score [1] read?
Answer: -0.682

Question: What about the z-score [2] of the same molecule?
Answer: -0.517 (inactive)

Question: What about the z-score [3] of the same molecule?
Answer: -0.421 (inactive)

Question: And the composite z-score [4]?
Answer: -3.98 (inactive)

Question: And the z-score [5]?
Answer: -0.104 (inactive)

Question: And the z-score [6]?
Answer: 0.183 (inactive)

Question: What about the z-score [7] of the same molecule?
Answer: 0.12 (inactive)

Question: What about the z-score [8] of the same molecule?
Answer: -0.406 (inactive)

Question: What about the z-score [9] of the same molecule?
Answer: 0.213

Question: What about the composite z-score [10] of the same molecule?
Answer: -0.157

Question: What about the composite z-score [11] of the same molecule?
Answer: -0.136 (inactive)

Question: What about the composite z-score [12] of the same molecule?
Answer: 0.725

Question: And the z-score [13]?
Answer: -2.95

Question: And the z-score [14]?
Answer: -5.04 (inactive)

Question: What about the z-score [15] of the same molecule?
Answer: 0.0066 (inactive)

Question: What about the z-score [16] of the same molecule?
Answer: 0.0865 (inactive)

Question: What does the source list for `CN1C(=O)[C@@H]2[C@@H](CC(COc3ccccc3)=C3[C@@H](CCc4ccccc4)OB(O)C[C@@H]32)C1=O`?
Answer: z-score [1]: -0.418; z-score [2]: -1.87 (inactive); z-score [3]: -0.675 (inactive); composite z-score [4]: -0.399 (inactive); z-score [5]: 0.2 (inactive); z-score [6]: -0.0646 (inactive); z-score [7]: 0.0204 (inactive); z-score [8]: -0.0443 (inactive); z-score [9]: -0.861; composite z-score [10]: -0.02; composite z-score [11]: 0.106 (inactive); composite z-score [12]: 0.774; z-score [13]: 1.52; z-score [14]: -6.67 (inactive); z-score [15]: 0.556 (inactive); z-score [16]: 0.768 (inactive)

Question: With `COC(=O)[C@@]1(Cc2ccccc2)[C@H]2c3cc(C(=O)N(C)C)n(Cc4ccc(S(C)(=O)=O)cc4)c3C[C@H]2CN1C(=O)c1ccccc1` as the molecule, how does the z-score [1] read?
Answer: -1.17

Question: And the z-score [2]?
Answer: 1.33 (inactive)

Question: What about the z-score [3] of the same molecule?
Answer: -2.74 (inactive)

Question: What about the composite z-score [4] of the same molecule?
Answer: -0.316 (inactive)

Question: And the z-score [5]?
Answer: 1.47 (inactive)

Question: And the z-score [6]?
Answer: 0.879 (inactive)

Question: What about the z-score [7] of the same molecule?
Answer: -1.1 (inactive)

Question: And the z-score [8]?
Answer: -1.28 (inactive)

Question: What about the z-score [9] of the same molecule?
Answer: -0.668

Question: And the composite z-score [10]?
Answer: 0.291

Question: And the composite z-score [11]?
Answer: 1.22 (inactive)

Question: And the composite z-score [12]?
Answer: 0.721

Question: And the z-score [13]?
Answer: -1.5

Question: What about the z-score [14] of the same molecule?
Answer: -5.44 (inactive)

Question: And the z-score [15]?
Answer: 0.492 (inactive)

Question: What about the z-score [16] of the same molecule?
Answer: 0.38 (inactive)

Question: With `C=CCC(OC(C)=O)[C@@H]1[C@@H](N(Cc2ccc(-c3cccc(C(F)(F)F)c3)o2)C(=O)c2ccc(-c3ccccc3)cc2)c2cc(OCCCO)ccc2N1C(=O)c1ccc2ccccc2c1` (some centres undefined) as the molecule, how does the z-score [1] read?
Answer: 0.393

Question: What about the z-score [2] of the same molecule?
Answer: 0.488 (inactive)

Question: What about the z-score [3] of the same molecule?
Answer: 0.314 (inactive)

Question: And the composite z-score [4]?
Answer: -0.0636 (inactive)

Question: What about the z-score [5] of the same molecule?
Answer: -0.452 (inactive)

Question: And the z-score [6]?
Answer: 1.27 (inactive)

Question: What about the z-score [7] of the same molecule?
Answer: 0.391 (inactive)

Question: What about the z-score [8] of the same molecule?
Answer: 0.412 (inactive)

Question: And the z-score [9]?
Answer: 0.881

Question: And the composite z-score [10]?
Answer: -0.0889

Question: What about the composite z-score [11] of the same molecule?
Answer: 0.405 (inactive)

Question: What about the composite z-score [12] of the same molecule?
Answer: -0.378

Question: What about the z-score [13] of the same molecule?
Answer: -1.26

Question: What about the z-score [14] of the same molecule?
Answer: -1.43 (inactive)

Question: What about the z-score [15] of the same molecule?
Answer: 0.366 (inactive)

Question: And the z-score [16]?
Answer: 0.766 (inactive)
